Bioassay records (PubChem)
VACV Venus inh – inhibitors of vaccinia virus (Venus reporter) | actives 0.46% (n = 330,000) | Potency, µM (series often up to 36.5 µM), for inactives: at the top dose activity change, negative = inhibition, actives largely listed as inhibitors | Vaccinia virus Venus reporter expression, fluorescence; calls by dose curve; tested in A549 cells; further: nearly all actives have a fitted effect of over 30% in size
Marburg entry inh – Marburg virus entry inhibition | Marburg virus pseudotyped entry inhibition, cell reporter | Potency, µM (top dose mostly 37.8 µM), for the others: at the highest dose activity change, negative = inhibition, hits mostly inhibitors | actives 1.8% (n = 300,000) | AID 540276; calls by dose curve; tested in HEK293 cells
Vaccinia mCherry – vaccinia inhibition (mCherry reporter); Vaccinia virus mCherry reporter infection, fluorescence; Potency, µM (series often up to 36.5 µM), for inactives: at the highest dose activity change, negative = inhibition, most hits filed as inhibitors; actives 0.63% (n = 310,000); AID 720579; calls by dose curve; tested in A549 cells; further: nearly all actives have a fitted effect of over 35% in size
FMDV inh – blocks foot and mouth disease virus. FMDV antiviral cell-based qHTS. Potency, µM (series often up to 57.9 µM), inactives show top-dose activity change, negative = inhibition, actives largely listed as inhibitors. actives 1.2% (n = 410,000). AID 1159524; calls by dose curve; tested in HEK293T cells; further: read-out not given here; nearly all actives have a fitted effect of over 45% in size
LASV entry inh – Lassa virus entry inhibition | Lassa virus pseudotype entry inhibition, cell reporter | Potency, µM (highest dose often 37.9 µM), for inactives: at the highest dose activity change, negative = inhibition, usual class: inhibitors | actives 1.2% (n = 300,000); calls by dose curve; tested in HEK293 cells; further: nearly all actives have a fitted effect of over 50% in size
* marks the source's active call; other numbers are inactive results; i = inactive; ? = inconclusive; · = no result given; ! = not active in a repeat; [ ] = remark or other dose. Hits are enriched below; roughly 3.2% of the tested compounds scored in any of these assays. On the % scale 0 is the no-effect control and ±100 the full control effect; potency means the concentration at half of the fitted maximal effect.

SMILES	VACV Venus inh	Marburg entry inh	Vaccinia mCherry	FMDV inh	LASV entry inh
COc1ccc(CCNC(=O)c2nnn(-c3ccccc3OC)c2N)cc1OC	-14.6%	-15.6%	-16.4%	-19.1%	14.7%
CC(=NNC(N)=S)c1ccc2cc3c(cc2c1)OCO3	2µM*	·	?	12.3%	·
COc1ccc(C2Nc3ccccc3C(=O)N2c2ccc(Cl)cc2)cc1COc1ccc(NC(C)=O)cc1 (stereo not given)	-7.9%	·	-2.9%	·	·
C=CCn1c(O)c(N=NC(=O)C(O)c2ccccc2)c2ccccc21 (stereo not given)	·	·	·	16.3%	·
CCCCCCCCCCCCCCCCCCN(CCCCCCCCCCCCCCCCCC)c1ccc(/C=C/c2ccc(C=O)cc2)cc1	-15.2%	·	i	·	·
COc1ccc(-c2nc(CSCC(=O)N3CCN(c4ccc(OC)cc4)CC3)c(C)o2)cc1	?	-21.4%[46.1 µM]	-28.0%	-23.7%	10.7%[46.1 µM]
Cc1cc(C)nc(NC(=NCCc2c[nH]c3ccccc23)NC(=O)Nc2ccccc2)n1	?	14.6µM*	?	0.0%	?
Nc1ccc(C#Cc2cncnc2Nc2ccc(OCc3cccc(F)c3)c(Cl)c2)cc1	·	·	·	·	3.15µM*
O=C(C1CCCN(S(=O)(=O)c2cccc3nsnc23)C1)N1CC=C(c2ccccc2)CC1 (stereo not given)	?	?	?	20µM*	?
O=C(/C=C/c1ccccc1O)c1ccco1	12.6µM*	-24.6%	?	?	?
COc1ccc(-n2nc(C(=O)NCC(=O)NC3CCCCC3)c3ccccc3c2=O)c(OC)c1	-3.4%	?	-15.2%	1.3%	12.6µM*
C=CS(=O)(=O)N(Cc1ccccc1)[C@H](CO)CC(C)C	1.12µM*	·	?	-29.9%	·
CSc1c2c(n(CC3CCCCC3)c1CC(=O)NC1CCCCC1)CCCC2	·	4.6%	·	·	·
Cc1cn2c(=O)c(S(=O)(=O)NCCc3ccccc3)c(C)nc2s1	-11.1%	·	-10.5%	6.4%	-2.2%[46.1 µM]
Oc1cc(O)cc(-c2cc3ccc(O)cc3o2)c1	-7.0%	·	-7.5%	-21.4%	·
C/C(=N\NC(=O)COc1ccc(C(C)(C)C)cc1)c1ccc(-n2ccnc2)cc1	?	7.9%	?	?	?
O=C(N/N=C(\c1ccccc1)c1ccccn1)c1ccccc1Cl	?	?	2.51µM*	?	?
Oc1cccc(-c2nc3ccccc3s2)c1	-20.3%	7.08µM*	·	-43.9%	?
O=C(NNC(=S)Nc1ccc(C(=O)O)c(O)c1)c1ccncc1	-0.3%	?	?	12.6µM*	-25.0%[46.1 µM]
COc1cc2c(cc1OC)C(Cc1ccc(O)cc1)NCC2 (stereo not given)	-7.1%	?	-14.9%	-22.5%	-0.5%
CC1(Cc2ccccc2OC(F)(F)F)C(=O)Nc2ccc(-c3ccsc3)cc21 (stereo not given)	-13.1%	·	i	0.0%	·
COc1cccc(/C=C/C(=O)OCC(=O)c2c[nH]c3ccccc23)c1	·	·	·	-7.5%	·
COc1ccc(OC)c(-c2ccnc(-n3ncc(C(=O)NC(C)(C)CO)c3C3CC3)n2)c1	0.3%	·	-13.9%	34.2%	·
CCOc1ccc2nc(NC(=O)c3ccc(S(=O)(=O)N4CCOCC4)cc3)sc2c1	-9.3%	9.1%	8.5%	28.2µM*	3.3%
CC(=O)O[C@@H]1/C=C/[C@](C)(O)C[C@@H](C)C/C=C/[C@H]2[C@H](O)C(C)=C(C)[C@H]3[C@H](Cc4ccccc4)NC(=O)[C@@]123	-26.8%	·	2.1%	-17.5%	·
SMILES	VACV Venus inh	Marburg entry inh	Vaccinia mCherry	FMDV inh	LASV entry inh
NC(=O)C1CCCN(Cc2ccc3c(c2)CN(Cc2ccccc2)CCO3)C1 (stereo not given)	1.4%	·	-5.2%	2.1%	·
O[C@@H](c1cc(C(F)(F)F)nc2c(C(F)(F)F)cccc12)[C@H]1CCCCN1	?	·	?	-25.0%	·
COc1cc(/C=N/NC(=O)c2ccccc2O)ccc1OCC(=O)Nc1ccccc1	·	·	·	1.2%	·
Cc1cccc(Oc2ccccc2NC(=O)CSCC(=O)Nc2cc(C)on2)c1	-3.5%	3.55µM*	-26.6%	?	?
CCNc1ccc(Br)cc(C(=O)/C=C/c2ccccc2Cl)c1=O	·	16.4µM*	·	?	?
CC(C)(C)c1ccc(OCC(=O)N/N=C/c2ccc(N3CCOCC3)cc2)cc1	-23.2%	-23.3%	-4.0%	0.0%	0.092µM*
CCCCc1c(-c2ccccc2OC)ncn1Cc1ccc(-c2ccccc2)cc1	?	·	?	28.2µM*	·
C=CCc1cccc(/C=N/NC(=O)CCC(=O)Nc2ccc(F)cc2)c1O	?	12.6µM*	?	-18.4%	?
Cn1nc(C(F)(F)F)c2cc(NC(=O)OCc3ccc(C(C)(C)C)cc3)sc21	-9.9%	?	-9.4%	22.4µM*	?
